Screening data from PubChem.
A selection: hits, their analogues and other compounds. The true share with any hit is near 21%.
D3 ag = agonists of human D3 dopamine receptor | actives 0.58% (n = 410,000) | P35462 | D3R DiscoveRx beta-arrestin cells, luminescence, 90 min | max activation, %; in the data active means max activation above about 30%
Target sequence (P35462 whole entry, looked up): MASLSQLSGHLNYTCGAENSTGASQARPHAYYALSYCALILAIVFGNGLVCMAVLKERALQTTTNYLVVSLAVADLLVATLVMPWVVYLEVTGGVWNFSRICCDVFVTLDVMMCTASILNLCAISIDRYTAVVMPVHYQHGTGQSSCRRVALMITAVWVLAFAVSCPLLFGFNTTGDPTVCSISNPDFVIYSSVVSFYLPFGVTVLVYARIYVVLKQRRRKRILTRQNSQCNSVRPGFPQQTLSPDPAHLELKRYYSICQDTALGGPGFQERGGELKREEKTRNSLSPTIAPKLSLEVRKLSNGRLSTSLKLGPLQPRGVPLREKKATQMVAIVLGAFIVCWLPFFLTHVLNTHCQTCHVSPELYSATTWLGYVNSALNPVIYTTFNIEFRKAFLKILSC
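Agonist-mode cell screen: cells plated at 1500/well and incubated overnight at 37 °C, then exposed to library compounds for 90 min at 37 °C. Detection reagent was added for 30–60 min at room temperature, and luminescence was read.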
IL1B secr inh = inflammasome signaling inhibition, IL-1 beta readout; THP-1 LPS/ATP IL-1B secretion, AlphaLISA, 16 h; stronger effect = lower value; activity change, % at 57.5 µM; actives 4.7% (n = 360,000); AID 743279; in the data active means activity change below about -50%; inconclusive means mostly about -30% to -49%
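Secreted IL-1B measured by AlphaLISA bead assay after 16 h compound exposure of THP-1 cells; compounds (final up to 57.5 uM) added 1 h before LPS (250 ng/mL) and ATP (1.25 mM) stimulation; lower signal means less secretion.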
DT40 TDP1 CPT = DT40-hTDP1 cell growth loss with CPT; chicken DT40 Tdp1-/-;hTDP1 cells + 20 nM CPT, ATP luminescence, 48 h; Potency, µM (top dose mostly 46.2 µM), hits mostly inhibitors; actives 12% (n = 420,000); further: nearly all actives have a fitted effect of over 55% in size
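Chicken DT40 Tdp1-/- cells complemented with human TDP1, 400 cells/well, exposed to compounds plus 20 nM camptothecin for at least 48 h at 37 C; viability read as ATP content by CellTiter-Glo luminescence.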
ClpP mod = qHTS Assay for Activators of ClpP | ATP-dependent Clp protease proteolytic subunit (Bacillus subtilis (strain 168)), P80244 | purified B. subtilis ClpP, FRET peptide cleavage, 20 min | Potency, µM (titrated, usually from 57.5 µM) | actives 1.9% (n = 340,000); active means well fitted falling curve with a large enough effect; inconclusive means small, poorly fitted or top-dose-only effect; inactive means no such curve, though single readings can be large or run the other way; further: the source files actives as falling curves though it sought activators and does not explain the sign; nearly all actives have a fitted effect of over 65% in size
Target sequence (P80244 whole entry, looked up): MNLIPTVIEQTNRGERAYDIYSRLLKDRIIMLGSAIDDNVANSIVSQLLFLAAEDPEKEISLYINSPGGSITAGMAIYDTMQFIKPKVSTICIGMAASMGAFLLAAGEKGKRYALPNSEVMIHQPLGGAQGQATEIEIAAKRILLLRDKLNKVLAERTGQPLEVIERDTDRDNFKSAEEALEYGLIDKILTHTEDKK
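Purified B. subtilis ClpP, 10 microg/mL final in Tris/HCl pH8 with KCl, BSA, glycerol and Tween-20, cleaved an Abz/nitrotyrosine-quenched decapeptide. Fluorescence (ex 320, em 430) was read at 0 and 20 min at room temperature. Delta was normalized to 5.8 microM ADEP and DMSO/no-enzyme controls.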
DRD3 antagonist = D3 dopamine receptor (human) antagonism. P35462. D3R cells, DiscoveRx beta-arrestin luminescence, antagonist mode; stronger effect = lower value. max response, negative = inhibition, %. actives 2.5% (n = 360,000). AID 652054; in the data active means max response below about -50%; inconclusive means no clear call, values can overlap the other calls
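Cells expressing the human receptor were seeded at 1500 cells/well, incubated overnight at 37 degrees C in 5% CO2, then exposed to library compounds with dopamine controls for 90 minutes at 37 degrees C before luminescent detection.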
DT40 TDP1 no CPT = qHTS for Inhibitors of human tyrosyl-DNA phosphodiesterase 1 (TDP1): qHTS in cells in absence of CPT | AID 686978, 2013 | actives 15% (n = 420,000) | DT40 Tdp1-/- hTDP1 cells, no CPT, ATP luminescence, 48 h | Potency, µM (series often up to 46.2 µM), most hits filed as inhibitors; further: nearly all actives have a fitted effect of over 55% in size
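Chicken DT40 Tdp1-/- cells complemented with human TDP1, screened without camptothecin (DMSO vehicle only), 400 cells/well. Compounds pin-transferred, cells incubated at 37 °C for at least 48 hr. Growth read as ATP-dependent luminescence (CellTiter-Glo, 30 min at RT).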
A number is an active result; i = inactive; ? = inconclusive; nt = no result shown; [ ] = remark or other dose. Unless noted, the call rests on the fitted dose curve; in most records, active means well fitted inhibition curve with a large enough effect; inconclusive means small, poorly fitted or top-dose-only effect; inactive means flat fitted curve, though single readings scatter.

SMILES | D3 ag | IL1B secr inh | DT40 TDP1 CPT | ClpP mod | DRD3 antagonist | DT40 TDP1 no CPT
COc1cccc(CNC(=O)c2c(C)oc3nc(C)nc(N4CCOCC4)c23)c1 | i | nt | i | i | nt | i
Cc1ccc(S(=O)(=O)N2CCC(C(=O)Nc3ccc(C(C)C)cc3)CC2)cc1 | i | i | 23µM | i | i | 15µM
CCOc1ccc(NC(=S)Nc2cc(OC)c(Cl)cc2OC)cc1 | i | i | 15µM | i | i | ?
CCCCOc1ccc(C2=NC(c3ccncc3)=Nc3ccc(OCC)cc3N2)cc1 | i | nt | 16.4µM | i | nt | ?
CN(CC(=O)Nc1ccc(F)c(F)c1F)C(=O)C1(c2ccccc2)CC1 | i | i | i | i | i | i
COc1ccc(CS(=O)(=O)c2ncn[nH]2)cc1 | i | i | i | nt | i | i
CCc1ccc(C(=O)c2cn(CC(=O)Nc3cc(OC)ccc3OC)c3ccc(Cl)cc3c2=O)cc1 | i | nt | ? | i | nt | ?
CCOCCCn1c(SCC(=O)Nc2ccccc2OC)nc2c(oc3ccccc32)c1=O | i | nt | ? | i | nt | 26µM
Fc1cccc(-n2cc(-c3ccccc3)c3c(=S)nc[nH]c32)c1 | i | i | ? | i | i | 21µM
Cc1ccc(NC(=S)NCc2ccccc2)c(C)c1 | i | i | 23µM | i | i | ?
COc1ccc(-c2nnc(SC(C)C(=O)NCc3ccc4c(c3)OCO4)n2Cc2ccco2)cc1 (stereo not drawn) | i | i | ? | i | i | 15µM
COc1ccc(OC)c(NC(=O)c2ccc(-c3nc(COc4ccccc4)c(C)o3)cc2)c1 | i | nt | ? | i | nt | 13µM
NC(=O)c1c(NC(=O)CN2C(=O)CCC2=O)sc2c1CCCCC2 | i | i | i | i | i | i
CCc1cccc(NC(=O)Cn2c(=O)n3nc(-c4cccc(F)c4)nc3c3ccccc32)c1 | i | nt | 3.7µM | i | nt | 4.6µM
CC(C)(C)OC(=O)Nc1ccccc1-n1nnnc1C(C(=O)c1ccccc1)N1CCN(c2ccccn2)CC1 (stereo not drawn) | i | i | ? | i | i | ?
CCOc1ccc(C(CCc2ccccc2)NC(=O)c2ccccc2F)cc1OCC (stereo not drawn) | i | i | 35µM | i | ? | ?
N#Cc1cccc(NC(=O)N2CCC3(CC2)CCN(C(=O)c2ccco2)CC3)c1 | nt | nt | i | nt | nt | ?
COc1cc2[nH]c3c(=O)n(CCN4CCCCC4)cnc3c2cc1OC | i | i | i | 14µM | ? | i
O=C(CN1CCN(S(=O)(=O)c2ccc(F)cc2)CC1)NCC1(N2CCOCC2)CCCCC1 | i | i | i | i | i | i
O=C(Nc1ccc(N2CCCC2)cc1)c1cccc(Cl)c1Cl | i | i | ? | i | i | 16.4µM
CCc1cccc(CC)c1NC(=S)Nc1cccc(Cl)c1Cl | i | i | 18µM | nt | i | ?
CC(C)Cn1cc(C(=O)N2CCC(C)CC2)c2c3ccccc3n(C)c2c1=O | i | i | i | nt | i | ?
Cc1ccc(C(=O)NCc2ccc3c(c2)OCO3)c(Cl)c1 | i | i | i | i | i | i
CN(Cc1cccc2ncccc12)C(=O)c1cnn(-c2ncc3c(n2)-c2ccccc2CC3)c1C1CC1 | nt | nt | ? | nt | nt | 16µM
O=C1OC(c2ccccc2)=N/C1=C/c1cccc(OC(=O)c2cccs2)c1 | i | -52 | i | i | ? | i
SMILES | D3 ag | IL1B secr inh | DT40 TDP1 CPT | ClpP mod | DRD3 antagonist | DT40 TDP1 no CPT
COc1ccc(-n2c(SCC(=O)NCc3ccccc3)nc3c([nH]c4ccccc43)c2=O)cc1 | i | nt | 18µM | i | nt | ?
CCOc1ccc(Cn2nnc(C(=O)Nc3cccc(SC)c3)c2N)cc1 | i | nt | i | i | nt | ?
Cc1cc(/C=N/NC(N)=S)c(O)c(/C=N/NC(N)=S)c1 | i | i | i | nt | i | ?
O=c1c2oc3ccccc3c2n(Cc2ccccc2Cl)c(=O)n1Cc1ccc2c(c1)OCO2 | i | nt | i | i | nt | ?
Brc1ccc(-c2c[n+]3c(n2-c2ccccc2)SCC3)cc1 | i | nt | 5.8µM | nt | i | 5.8µM
Cc1cc(NC(=O)c2ccc(NC(=O)C3CCCO3)cc2)ccc1Br (stereo not drawn) | i | i | ? | i | i | 23µM
CCCOc1ccc(C2C(=O)N(C3CCCCC3)CC(=O)N2CCC2=CCCCC2)cc1OC (stereo not drawn) | i | nt | i | i | nt | i
N#Cc1ccc[n+](CC(=O)c2ccc(NC(=O)c3ccccc3)cc2)c1 | i | i | 10µM | i | i | i
Cc1oc(-c2cccc(Cl)c2)nc1CN1CCCC(C(=O)NCc2ccc(Cl)cc2)C1 (stereo not drawn) | i | nt | 8.2µM | i | nt | 7.3µM
N/C(COc1ccc(Cl)cc1Cl)=N\O | i | i | i | i | i | i
CC=Cc1cc2c(c(=O)o1)C(=O)C(O)C(C)O2 (stereo not drawn) | i | -101 | 3.7µM | 13µM | ? | 2.9µM
COc1ccc(C)c2sc(NC(=O)c3ccc(S(=O)(=O)N4CCOCC4)cc3)nc12 | i | nt | ? | i | nt | ?
COc1ccc(C(c2nnnn2CCc2ccccc2)N2CCN(C3CCCC3)CC2)cc1 (stereo not drawn) | i | ? | ? | i | -85 | i
Cc1nn(Cc2noc(C(=O)NC(C)c3ccccc3)n2)c(C)c1Br (stereo not drawn) | i | nt | ? | i | nt | i
C=CCn1c(SCC(C)=O)nc2scc(-c3ccco3)c2c1=O | i | i | ? | nt | i | 13µM
O=C(CN1CCN(C(C(=O)Nc2cc(C(F)(F)F)ccc2Cl)c2ccccc2)CC1)NC1CC1 (stereo not drawn) | i | i | 21µM | i | i | ?
CCc1nc2ccc(C)cc2c(C(=O)Oc2cccc3cccnc23)c1C | i | i | ? | i | i | 23µM
O=C(NCCCN1CCN(c2ccccc2F)CC1)c1sc2ncccc2c1-n1cccc1 | i | nt | ? | i | nt | 21µM
CC(C)c1ccc(S(=O)(=O)N2CCC(N3CCN(Cc4ccccc4)C(=O)C3=O)CC2)cc1 | i | nt | ? | i | nt | i
Cc1ccc2c(c1)cc1c(=O)n(Cc3ccc(Cl)cc3)nc(C)n12 | i | nt | i | i | nt | i
CCOc1ccccc1CN1CCNC(=O)C1CC(=O)N(C)Cc1nonc1C (stereo not drawn) | i | -57.2 | ? | i | i | i
COc1ccc(Br)cc1S(=O)(=O)N1CCCC1 | i | i | 9.2µM | i | i | 8.2µM
CN(C)c1ccsc1C(=O)NNS(=O)(=O)c1ccc(Cl)cc1 | i | i | i | i | i | i
COc1ccc2c(c1)[C@H]1[C@H](CO2)[C@H](c2ccccc2)[C@@]2(C)C(=O)N[C@H](C)C(=O)N12 | i | i | i | i | i | i
CCOc1ccc(CCNS(=O)(=O)c2c(C)nc3sc(C)cn3c2=O)cc1OCC | i | nt | i | i | nt | i
COc1ccc(C(=O)NCCc2sc(-c3ccc(F)cc3)nc2C)cc1OC | i | nt | ? | i | nt | 14.6µM
